# Assay results from PubChem BioAssay (Tox21).
# Inconclusive results are not listed. Entries that show only a call come without a potency. Some structures have more than one record in an assay (separate samples or runs), and their calls can disagree. The source made the active and inactive calls. Calls come from the whole dose curve.
# Tests used:
# [1] = biological target: Acetylcholinesterase (Homo sapiens) (UniProt P22303); test: Acetylcholinesterase (AChE) small molecule antagonists: colormetric cell-based qHTS assay (AID 1347395); note: nearly all actives have a fitted effect of over 30% in size
# Sequence of Acetylcholinesterase (Homo sapiens) (P22303 whole entry, looked up): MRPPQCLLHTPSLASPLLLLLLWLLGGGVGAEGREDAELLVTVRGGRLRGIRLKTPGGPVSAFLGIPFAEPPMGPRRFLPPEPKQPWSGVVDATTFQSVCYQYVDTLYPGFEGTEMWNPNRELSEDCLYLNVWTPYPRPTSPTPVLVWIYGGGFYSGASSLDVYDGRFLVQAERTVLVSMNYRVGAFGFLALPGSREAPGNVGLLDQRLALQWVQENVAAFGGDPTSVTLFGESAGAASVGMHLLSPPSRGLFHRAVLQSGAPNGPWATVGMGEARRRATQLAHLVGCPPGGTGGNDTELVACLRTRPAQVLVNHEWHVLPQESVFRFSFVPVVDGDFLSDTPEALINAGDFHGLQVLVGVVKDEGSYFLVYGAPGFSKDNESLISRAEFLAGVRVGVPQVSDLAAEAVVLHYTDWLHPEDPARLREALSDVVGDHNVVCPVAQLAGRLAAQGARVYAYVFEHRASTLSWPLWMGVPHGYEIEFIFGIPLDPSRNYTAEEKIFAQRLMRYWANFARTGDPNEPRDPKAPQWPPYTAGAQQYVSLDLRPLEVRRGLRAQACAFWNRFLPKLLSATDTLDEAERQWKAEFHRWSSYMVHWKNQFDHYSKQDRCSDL
# How it was run: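 Neuroblastoma line SH-SY5Y supplied the enzyme; cells were preincubated with compound for 30 min at 37 C and 5% CO2. Acetylthiocholine with DTNB was then added for 90 min at 37 C, and thiocholine was measured by colour.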
# [2] = biological target: Acetylcholinesterase (Homo sapiens) (UniProt P22303); test: Acetylcholinesterase (AChE) small molecule antagonists: enzyme-based qHTS assay (AID 1347397); details: Potency: AChE enzyme activity inhibition; outcome: AChE enzyme activity inhibition; note: nearly all actives have a fitted effect of over 55% in size
# How it was run: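 In this quantitative HTS, compounds from the Tox21 10K collection were preincubated 30 min at ambient temperature with recombinant human AChE dispensed at 50 mU/mL. Hydrolysis of acetylthiocholine was then followed for 10 min by DTNB colour development.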
# [3] = biological target: Acetylcholinesterase (Homo sapiens) (UniProt P22303); test: Acetylcholinesterase (AChE) small molecule antagonists: fluorescence cell-based qHTS assay (AID 1347398); details: Potency: AChE activity; outcome: AChE activity; note: nearly all actives have a fitted effect of over 50% in size
# How it was run: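 Cells (SH-SY5Y) attached overnight, were dosed with compound or DMSO vehicle for 30 min at 37 C, and then incubated 40 min at room temperature with acetylthiocholine and Thiolite Green; green fluorescence indexed AChE activity.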
# [4] = biological target: Acetylcholinesterase (Homo sapiens) (UniProt P22303); test: Acetylcholinesterase (AChE) small molecule antagonists: enzyme-based qHTS assay with human liver microsomes (AID 1347399); details: Potency: qHTS inhibition; outcome: qHTS inhibition; note: nearly all actives have a fitted effect of over 60% in size
# How it was run: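 Recombinant human AChE (50 mU/mL in the enzyme mix) and human liver microsomes (0.25 mg/mL final) were preincubated with compound and NADPH (0.25 mg/mL final) for 30 min at 37 C. Acetylthiocholine/DTNB was then added; thiocholine was read colorimetrically after 10 min at room temperature.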
# Potency is the fitted concentration of half-maximal effect.
Structure (SMILES),Potency [1],Potency [2],Potency [3],Potency [4],"activity change, negative = inhibition [4]","activity, negative = inhibition [1]","activity change, negative = inhibition [2]","activity change, negative = inhibition [3]"
NCC(=O)CCC(=O)O,inactive,inactive,inactive,inactive,–,–,–,–
O=S(=O)(O)CCS,inactive,inactive,inactive,inactive,–,–,–,–
CCc1cccc(CC)c1N(COC)C(=O)CS(=O)(=O)O,inactive,inactive,inactive,inactive,–,–,–,–
Cc1ccc(S(=O)(=O)NC(=O)NN2CC3CCCC3C2)cc1 (stereo unspecified),inactive,inactive,inactive,inactive,–,–,–,–
O=C(c1cc(O)c(O)c(O)c1)c1ccc(O)c(O)c1O,inactive,inactive,inactive,inactive,–,–,–,–
CCS(=O)(=O)c1ccc(OC)c(C(=O)OC)c1,inactive,inactive,inactive,inactive,–,–,–,–
O=C1OC(=O)C2CC=CCC12 (stereo unspecified),inactive,inactive,inactive,inactive,–,–,–,–
CC(=O)CC(=O)Nc1ccccc1C,inactive,inactive,inactive,inactive,–,–,–,–
CCOCCOCC,inactive,inactive,inactive,inactive,–,–,–,–
CC(C)N(c1ccccc1)C(C)C,inactive,inactive,inactive,inactive,–,–,–,–
CC#C[C@]1(O)CC[C@H]2[C@@H]3CCC4=CC(=O)CCC4=C3[C@@H](c3ccc(N(C)C)cc3)C[C@@]21C,inactive,inactive,inactive,inactive,–,–,–,–
NNC(=O)c1ccncc1,inactive,inactive,inactive,inactive,–,–,–,–
NCCOCCO,inactive,inactive,inactive,inactive,–,–,–,–
CCCC(=O)O,inactive,inactive,inactive,inactive,–,–,–,–
CC1Cc2ccccc2N1NC(=O)c1ccc(Cl)c(S(N)(=O)=O)c1 (stereo unspecified),inactive,inactive,inactive,inactive,–,–,–,–
CC(C)C(=O)OCc1cccc(OC(=O)[C@@H]2N3C(=O)[C@@H](NC(=O)Cc4ccccc4)[C@H]3SC2(C)C)c1,inactive,inactive,inactive,inactive,–,–,–,–
O=C(Nc1cccc(C2=NCCN2)c1)Nc1cccc(C2=NCCN2)c1,3.79 µM (active),10.7 µM (active),2.13 µM (active),–,-3.93% [at 23.6 µM] (inactive),–,–,–
O=C1NCC2(CCN(CCc3ccccc3)CC2)O1,inactive,inactive,inactive,inactive,–,–,–,–
CCO[Si](CCCS)(OCC)OCC,inactive,inactive,inactive,inactive,–,–,–,–
OCCc1ccccc1,inactive,inactive,inactive,inactive,–,–,–,–
CC(C)CCOC(=O)/C=C/c1ccccc1,inactive,inactive,inactive,inactive,–,–,–,–
C=CCNCC=C,inactive,inactive,inactive,inactive,–,–,–,–
O=C=NCc1cccc(CN=C=O)c1,–,–,–,–,0.648% [at 23.6 µM] (inactive),-0.545% [at 23.6 µM] (inactive),0.393% [at 23.6 µM] (inactive),-0.0492% [at 23.8 µM] (inactive)
Cc1cc(O)cc(C)c1Cl,inactive,inactive,inactive,inactive,–,–,–,–
CC(C)(Oc1ccc(Cl)cc1)C(=O)O,inactive,inactive,inactive,inactive,–,–,–,–
OC[C@H]1O[C@@](CO)(O[C@H]2O[C@H](CO)[C@@H](O)[C@H](O)[C@H]2O)[C@@H](O)[C@@H]1O,inactive,inactive,inactive,inactive,–,–,–,–
C[C@]12C=CC(=O)C=C1[C@@H](F)C[C@@H]1[C@@H]2[C@@H](O)C[C@@]2(C)[C@H]1CC[C@]2(O)C(=O)CO,inactive,inactive,inactive,inactive,–,–,–,–

Structure (SMILES),Potency [1],Potency [2],Potency [3],Potency [4],"activity change, negative = inhibition [4]","activity, negative = inhibition [1]","activity change, negative = inhibition [2]","activity change, negative = inhibition [3]"
CCC[C@H](N[C@@H](C)C(=O)N1[C@H](C(=O)O)C[C@@H]2CCCC[C@@H]21)C(=O)OCC,inactive,inactive,inactive,inactive,–,–,–,–
CCCCC(CC)COP(=O)(O)OCC(CC)CCCC (stereo unspecified),inactive,inactive,inactive,inactive,–,–,–,–
c1ccc2c(c1)CCC2,inactive,inactive,inactive,inactive,–,–,–,–
CCc1ccc(CCOc2ccc(CC3SC(=O)NC3=O)cc2)nc1 (stereo unspecified),inactive,inactive,inactive,inactive,–,–,–,–
CCOC(=O)CCCCCCCCC(=O)OCC,inactive,inactive,inactive,inactive,–,–,–,–
CCNc1ccccc1,inactive,inactive,inactive,inactive,–,–,–,–
Oc1ccc(Sc2ccc(O)cc2)cc1,inactive,inactive,inactive,inactive,–,–,–,–
CCCCC/C=C\C/C=C\CCCCCCCC(=O)OC,inactive,inactive,inactive,inactive,–,–,–,–
CC(=O)OC/C=C/c1ccccc1,inactive,inactive,inactive,inactive,–,–,–,–
CCOC(=O)C1OC1c1ccccc1 (stereo unspecified),inactive,inactive,inactive,inactive,–,–,–,–
CC(C)(C)C(=O)NCCCC(=O)O,inactive,inactive,inactive,inactive,–,–,–,–
CN(C)c1cc(NC(=O)CNC(C)(C)C)c(O)c2c1C[C@H]1C[C@H]3[C@H](N(C)C)C(=O)C(C(N)=O)=C(O)[C@@]3(O)C(=O)C1=C2O,inactive,inactive,inactive,inactive,–,–,–,–
CC(C)C(=O)OC(=O)C(C)C,inactive,inactive,inactive,inactive,–,–,–,–
CCN1C=CN(C)C1C (stereo unspecified),inactive,inactive,inactive,inactive,–,–,–,–
C#CC1(O)CC[C@H]2[C@@H]3CCC4=CCCC[C@@H]4[C@H]3CC[C@@]21C (stereo partly specified),inactive,inactive,inactive,inactive,–,–,–,–
CC(C)(C)c1ccc(OC2CCCCC2O)cc1 (stereo unspecified),inactive,inactive,inactive,inactive,–,–,–,–
CCOC(=O)C(F)(F)F,inactive,inactive,inactive,inactive,–,–,–,–
O=C1OC2(c3ccc(O)cc3Oc3cc(O)ccc32)c2ccccc21,inactive,inactive,inactive,inactive,–,–,–,–
O=Cc1ccccc1O,inactive,inactive,35.6 µM (active) and inactive,inactive,–,–,–,–
CC(=O)N[C@@H](CCC(N)=O)C(=O)O,inactive,inactive,inactive,inactive,–,–,–,–
O=c1c(O)c(O)c1=O,inactive,inactive,inactive,inactive,–,–,–,–
Nc1ccc(S(=O)(=O)Nc2ccc(Cl)nn2)cc1,inactive,inactive,inactive,inactive,–,–,–,–
CCCCOC(=O)C(C)Oc1ccc(Oc2ccc(C(F)(F)F)cn2)cc1 (stereo unspecified),inactive,inactive,inactive,inactive,–,–,–,–
Cc1cc(C)cc(N)c1,inactive,inactive,inactive,inactive,–,–,–,–
CCOc1ccc(NC(=O)CC(C)O)cc1 (stereo unspecified),inactive,inactive,inactive,inactive,–,–,–,–
C[C@]12C[C@H](O)[C@H]3[C@@H](CCC4=CC(=O)CC[C@@]43C)[C@@H]1CC[C@@H]2C(=O)CO,inactive,inactive,inactive,inactive,–,–,–,–
C[Si](NC1CCCCC1)(NC1CCCCC1)NC1CCCCC1,inactive,inactive,inactive,inactive,–,–,–,–

Structure (SMILES),Potency [1],Potency [2],Potency [3],Potency [4],"activity change, negative = inhibition [4]","activity, negative = inhibition [1]","activity change, negative = inhibition [2]","activity change, negative = inhibition [3]"
O=S(=O)(O)c1cccc(S(=O)(=O)O)c1,inactive,inactive,inactive,inactive,–,–,–,–
NCCCOCCOCCOCCCN,inactive,inactive,inactive,inactive,–,–,–,–
CNCC[C@@H](Oc1ccccc1C)c1ccccc1,inactive,inactive,inactive,inactive,–,–,–,–
CC(C)CNCC(C)C,inactive,inactive,inactive,inactive,–,–,–,–
CN1CC(=O)N/C1=N/C(=O)Nc1cccc(Cl)c1,inactive,inactive,inactive,inactive,–,–,–,–
O=C(Cl)c1ccc([N+](=O)[O-])cc1,inactive,inactive,inactive,inactive,–,–,–,–
COc1ccc2c(c1)c(CC(=O)OCC(=O)O)c(C)n2C(=O)c1ccc(Cl)cc1,inactive,inactive,inactive,inactive,–,–,–,–
Oc1ccccc1O,inactive,inactive,inactive,inactive,–,–,–,–
CCc1cc(Cl)c(OC)c(C(=O)NC[C@@H]2CCCN2CC)c1O,inactive,inactive,inactive,inactive,–,–,–,–
Nc1[nH]c(=O)ncc1F,inactive,inactive,inactive,inactive,–,–,–,–
O=C(O)CC(C(=O)O)C(CC(=O)O)C(=O)O (stereo unspecified),inactive,inactive,inactive,inactive,–,–,–,–
COCC(=O)O,inactive,inactive,inactive,inactive,–,–,–,–
Cc1cc(C)n(CO)n1,inactive,inactive,inactive,inactive,–,–,–,–
CCC1CO1 (stereo unspecified),inactive,inactive,inactive,inactive,–,–,–,–
CC(C)NC(=O)NC(C)C,inactive,inactive,inactive,inactive,–,–,–,–
COc1cccc(N(C)C(=S)Oc2ccc3c(c2)CCCC3)n1,inactive,inactive,inactive,inactive,–,–,–,–
O=C(O)CONC(=O)c1ccccc1,inactive,inactive,inactive,inactive,–,–,–,–
CC(C)c1ccc2sc3ccccc3c(=O)c2c1,inactive,inactive,inactive,inactive,–,–,–,–
O=c1ccc2ccccc2o1,inactive,inactive,inactive,inactive,–,–,–,–
CC(=O)Oc1ccc([N+](=O)[O-])cc1CCl,inactive,inactive,inactive,inactive,–,–,–,–
Oc1cccc2[nH]ccc12,inactive,inactive,inactive,inactive,–,–,–,–
C1=Cc2ccccc2C1,inactive,inactive,inactive,inactive,–,–,–,–
O=c1[nH]c2ccc(S(=O)CCN3CCC(Cc4ccc(F)cc4)CC3)cc2o1 (stereo unspecified),6.33 µM (active),5.64 µM (active),1.12 µM (active),35.6 µM (active),–,–,–,–
CC1(C)C(=O)NC(=O)N1CO,inactive,inactive,inactive,inactive,–,–,–,–
CC1=C(CC(=O)O)c2cc(F)ccc2/C1=C\c1ccc(S(C)=O)cc1 (stereo unspecified),inactive,inactive,inactive,inactive,–,–,–,–
